Source: PubChem BioAssay AID1159580 (chemical genetic matrix, 2015)
Screen size: about 5,500 compounds; about 2,000 (36%) were called active. Another 18% or so got no clear call; they are omitted. Cut-off read from the data, not from the text of the source: active = normalized growth mostly below about 0.91 (no sharp cut-off); inconclusive = no clear call, values can overlap the other calls; inactive = mostly above about 0.92. The list shows a part of the results.

Test: chemical genetic growth profiling, strain panel (AID 1159580);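 note: tested at 20 µM; growth read once vehicle control cultures reached saturation at 30 °C; 1 = growth at the plate median or of vehicle wells; lower values mean less growth of the strain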
Details: growth OD

Measured: normalized growth

CCOC(=O)NNc1nncc2ccccc12
inactive: S. cerevisiae deletion strains, locus YJR066W, strain TOR1, active compounds read low 0.978 | S. cerevisiae deletion strains, locus YJR075W, strain HOC1, active compounds read low 0.997 | S. cerevisiae deletion strains, locus YKL009W, strain mrt4, active compounds read low 0.986 | S. cerevisiae deletion strains, locus YKL068W, active compounds read low 0.984 | S. cerevisiae deletion strains, locus YKL085W, strain MDH1 (second series), active compounds read low 0.992 | S. cerevisiae deletion strains, locus YKL085W, strain MDH1, active compounds read low 0.992 | S. cerevisiae deletion strains, locus YKL160W, strain elf1, active compounds read low 1.02 | S. cerevisiae deletion strains, locus YKL190W, strain CNB1, active compounds read low 0.998 | S. cerevisiae deletion strains, locus YKR001C, strain vps1, active compounds read low 0.983 | S. cerevisiae deletion strains, locus YKR026C, strain gcn3, active compounds read low 1.02 | S. cerevisiae deletion strains, locus YKR091W, strain srl3, active compounds read low 1 | S. cerevisiae deletion strains, locus YLL001W, strain dnm1, active compounds read low 0.986 | S. cerevisiae deletion strains, locus YLL026W, active compounds read low 1 | S. cerevisiae deletion strains, locus YLL041C, strain sdh2, active compounds read low 1.01 | S. cerevisiae deletion strains, locus YLR027C, strain aat2, active compounds read low 1 | S. cerevisiae deletion strains, locus YLR039C, strain RIC1, active compounds read low 1.03 | S. cerevisiae deletion strains, locus YLR058C, strain SHM2, active compounds read low 0.992 | S. cerevisiae deletion strains, locus YLR102C, strain apc9, active compounds read low 0.979 | S. cerevisiae deletion strains, locus YLR113W, strain HOG1, active compounds read low 0.967 | S. cerevisiae deletion strains, locus YLR221C, strain rsa3, active compounds read low 0.976 | S. cerevisiae deletion strains, locus YLR258W, strain gsy2, active compounds read low 1.04 | S. cerevisiae deletion strains, locus YLR262C, strain YPT6 (second series), active compounds read low 1.01 | S. cerevisiae deletion strains, locus YLR262C, strain YPT6, active compounds read low 1.02 | S. cerevisiae deletion strains, locus YLR268W, strain sec22, active compounds read low 0.968 | S. cerevisiae deletion strains, locus YLR320W, strain mms22, active compounds read low 0.92 | S. cerevisiae deletion strains, locus YLR330W, strain CHS5, active compounds read low 0.992 | S. cerevisiae deletion strains, locus YLR342W, strain FKS1 (second series), active compounds read low 0.973 | S. cerevisiae deletion strains, locus YLR342W, strain FKS1, active compounds read low 1.03 | S. cerevisiae deletion strains, locus YLR357W, strain rsc2, active compounds read low 1.06 | S. cerevisiae deletion strains, locus YLR370C, strain arc18, active compounds read low 1.02 | S. cerevisiae deletion strains, locus YLR371W, strain rom2, active compounds read low 0.977 | S. cerevisiae deletion strains, locus YLR384C, strain iki3, active compounds read low 0.989 | S. cerevisiae deletion strains, locus YLR418C, strain cdc73, active compounds read low 0.957 | S. cerevisiae deletion strains, locus YML016C, strain PPZ1, active compounds read low 0.991 | S. cerevisiae deletion strains, locus YML032C, strain rad52, active compounds read low 0.97 | S. cerevisiae deletion strains, locus YML120C, strain ndi1, active compounds read low 0.992 | S. cerevisiae deletion strains, locus YML124C, strain tub3, active compounds read low 0.983 | S. cerevisiae deletion strains, locus YMR058W, strain fet3, active compounds read low 1.01 | S. cerevisiae deletion strains, locus YMR078C, strain ctf18, active compounds read low 0.983 | S. cerevisiae deletion strains, locus YMR125W, strain sto1, active compounds read low 1.03 | S. cerevisiae deletion strains, locus YMR129W, active compounds read low 0.988 | S. cerevisiae deletion strains, locus YMR205C, strain PFK2, active compounds read low 0.993 | S. cerevisiae deletion strains, locus YMR223W, strain ubp8, active compounds read low 0.972 | S. cerevisiae deletion strains, locus YMR231W, strain pep5, active compounds read low 0.997 | S. cerevisiae deletion strains, locus YMR307W, strain GAS1, active compounds read low 0.972 | S. cerevisiae deletion strains, locus YNL067W, strain RPL9B, active compounds read low 1.01 | S. cerevisiae deletion strains, locus YNL071W, strain lat1, active compounds read low 1.01 | S. cerevisiae deletion strains, locus YNL128W, strain TEP1, active compounds read low 0.967 | S. cerevisiae deletion strains, locus YNL183C, strain NPR1, active compounds read low 0.934 | S. cerevisiae deletion strains, locus YNL209W, strain ssb2, active compounds read low 1.01 | S. cerevisiae deletion strains, locus YNL233W, strain BNI4, active compounds read low 0.998 | S. cerevisiae deletion strains, locus YNL248C, strain rpa49, active compounds read low 1.06 | S. cerevisiae deletion strains, locus YNL250W, strain rad50, active compounds read low 0.995 | S. cerevisiae deletion strains, locus YNL271C, strain bni1, active compounds read low 0.973 | S. cerevisiae deletion strains, locus YNL298W, strain CLA4, active compounds read low 0.985 | S. cerevisiae deletion strains, locus YNL307C, strain MCK1, active compounds read low 0.977 | S. cerevisiae deletion strains, locus YNL322C, strain KRE1 (second series), active compounds read low 1.05 | S. cerevisiae deletion strains, locus YNL322C, strain KRE1, active compounds read low 0.998 | S. cerevisiae deletion strains, locus YNR049C, strain mso1, active compounds read low 1 | S. cerevisiae deletion strains, locus YNR052C, strain pop2, active compounds read low 0.966 | S. cerevisiae deletion strains, locus YOL006C, strain TOP1, active compounds read low 1.02 | S. cerevisiae deletion strains, locus YOL012C, strain htz1 1.25 | S. cerevisiae deletion strains, locus YOL147C, strain pex11, active compounds read low 0.98 | S. cerevisiae deletion strains, locus YOR001W, strain rrp6, active compounds read low 0.97 | S. cerevisiae deletion strains, locus YOR061W, strain CKA2, active compounds read low 0.986 | S. cerevisiae deletion strains, locus YOR069W, strain VPS5, active compounds read low 0.986 | S. cerevisiae deletion strains, locus YOR070C, strain gyp1, active compounds read low 1.01 | S. cerevisiae deletion strains, locus YOR080W, strain dia2, active compounds read low 1.02 | S. cerevisiae deletion strains, locus YOR083W, strain WHI5, active compounds read low 0.99 | S. cerevisiae deletion strains, locus YOR106W, strain vam3, active compounds read low 1.05 | S. cerevisiae deletion strains, locus YOR136W, strain idh2, active compounds read low 0.981 | S. cerevisiae deletion strains, locus YOR144C, strain elg1, active compounds read low 0.983 | S. cerevisiae deletion strains, locus YOR184W, strain ser1, active compounds read low 0.98 | S. cerevisiae deletion strains, locus YOR231W, strain MKK1, active compounds read low 0.952 | S. cerevisiae deletion strains, locus YOR265W, strain rbl2, active compounds read low 0.992 | S. cerevisiae deletion strains, locus YOR270C, strain vph1, active compounds read low 1.06 | S. cerevisiae deletion strains, locus YOR290C, strain snf2, active compounds read low 1.05 | S. cerevisiae deletion strains, locus YOR316C, strain cot1, active compounds read low 0.976 | S. cerevisiae deletion strains, locus YPL051W, strain arl3, active compounds read low 1.02 | S. cerevisiae deletion strains, locus YPL055C, strain LGE1, active compounds read low 1.04 | S. cerevisiae deletion strains, locus YPL078C, strain atp4, active compounds read low 1.07 | S. cerevisiae deletion strains, locus YPL106C, strain sse1, active compounds read low 1.04 | S. cerevisiae deletion strains, locus YPL240C, strain hsp82, active compounds read low 1.01 | S. cerevisiae deletion strains, locus YPL241C, strain CIN2, active compounds read low 0.993 | S. cerevisiae deletion strains, locus YPL256C, strain CLN2, active compounds read low 0.955 | S. cerevisiae deletion strains, locus YPR119W, strain clb2, active compounds read low 0.975 | S. cerevisiae deletion strains, locus YPR141C, strain kar3, active compounds read low 0.973 | S. cerevisiae deletion strains, locus YPR163C, strain tif3, active compounds read low 0.969 | S. cerevisiae deletion strains, locus YPR167C, strain met16, active compounds read low 0.975 | S. cerevisiae deletion strains, strain wtn01, active compounds read low 1.01 | S. cerevisiae strains, strain wild type, active compounds read low 1
